High-throughput results from PubChem.
In the library only some 21% were active in any assay of this set; here they are far more common.
Shiga toxin inh = A qHTS for Small Molecule Inhibitors of Shiga Toxin | Vero cells, Shiga toxin protein synthesis inhibition reporter | inhibition, % at 38.7 µM | 9.2% of 290,000 active; in the data active = inhibition mostly above about 28%, no sharp cut-off; inactive = mostly below about 43%; note: 0% is about no effect
NS1 function inh = qHTS Assay for Inhibitors of Influenza NS1 Protein Function; Potency, µM (top dose mostly 46.1 µM), for inactives: at the top dose activity, positive = more growth; 0.4% of 270,000 active; AID 2326, 2010; calls by dose curve; note: potency is the fitted concentration of half-maximal effect; actives are rising curves; nearly all actives have a fitted effect of over 50% in size
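Compounds were scored for reversing the slow growth caused by influenza A NS1 in S. cerevisiae, measured by optical density at 600 nm. Assay medium contained 2% galactose at pH 6.0; NS1-free yeast of the same strain were the positive control.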
SARS PLpro yeast = qHTS of Yeast-based Assay for SARS-CoV PLP | 0.19% of 330,000 active | AID 485353, 2010 | Potency, µM (highest dose often 32.9 µM), without a hit: at the top dose activity, positive = growth rescue, usual class: activators | S. cerevisiae expressing SARS-CoV PLpro, growth rescue; calls by dose curve; note: potency is the fitted concentration of half-maximal effect; 0% is about no effect; nearly all actives have a fitted effect of over 55% in size
Cycloheximide cs = Cycloheximide Counterscreen for Small Molecule Inhibitors of Shiga Toxin; max response, %; 12% of 300,000 active; cell reporter, cycloheximide protein synthesis inhibition counterscreen; in the data active = max response mostly above about 13%, no sharp cut-off; inactive = mostly below about 14%; note: read at 38.3 µM for the half of the compounds with a filed dose; 0% is about no effect
Pf growth 96h = Primary qHTS for delayed death inhibitors of the malarial parasite plastid, 96 hour incubation | P. falciparum luciferase reporter growth, 96 h | Potency, µM (doses to about 28.7 µM), without a hit: at the top dose activity change, negative = inhibition, most hits filed as inhibitors | 6.9% of 320,000 active | AID 504834, 2011; note: potency is the fitted concentration of half-maximal effect; % is set by controls: 0 for no effect and ±100 for the full control effect
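Cell-based qHTS: luciferase-tagged P. falciparum in erythrocytes (2% hematocrit, 0.05% parasitemia final) incubated with compounds for 96 hours, 37 C, 5% CO2; luciferase detection reagent then added and luminescence measured.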
Pf growth 48h = Primary qHTS for delayed death inhibitors of the malarial parasite plastid, 48 hour incubation | P. falciparum luciferase growth in erythrocytes, 48 h | 5.9% of 310,000 active | Potency, µM (series often up to 28.7 µM), inactives show at the top dose activity change, negative = inhibition, hits mostly inhibitors; note: potency is the fitted concentration of half-maximal effect; % is set by controls: 0 for no effect and ±100 for the full control effect
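Here the parasites carry a stable luciferase gene and grow inside erythrocytes in Albumax-based RPMI medium with compound for one erythrocytic cycle. Activity is scored as loss of luminescent signal.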
Starred values were filed as active, the others as inactive; ? = inconclusive; / = no result given; + = active, no number. Unless noted, calls come from the whole dose curve; as a rule, active = well fitted inhibition curve with a large enough effect; inconclusive = small, poorly fitted or top-dose-only effect, or another doubt; inactive = no such curve, though single readings can be large or run the other way.

SMILES	Shiga toxin inh	NS1 function inh	SARS PLpro yeast	Cycloheximide cs	Pf growth 96h	Pf growth 48h
COc1ccc(C)cc1N(C(=O)c1snc(C(N)=O)c1N)C(C(=O)NC1CCCC1)c1ccc(F)cc1 (stereo not given)	11	?	1%	-3	21%	9.3µM*
CCn1c2ccccc2c2cc(CN3CCN(S(=O)(=O)Cc4ccccc4)CC3)ccc21	-15	14%	-5%	-1	18%	?
CC(/C=N/NC(=O)Cc1cccn1C)=C\c1ccccc1	74*	4%	10%	20*	-10%	54%
COc1ccc(N(C(=O)c2snc(C(N)=O)c2N)C(C(=O)NC2CCCC2)c2ccc(F)cc2)c(OC)c1 (stereo not given)	-6	9%	0%	8	219%	?
COc1ccc(S(=O)(=O)NC(C)C(=O)NCc2ccc3c(c2)OCO3)cc1OC (stereo not given)	2	-2%	17%	-6	1%	1%
Cc1ccc(CN(C)C(=O)C2CCC(=O)N(CC3CCCCC3)C2)o1 (stereo not given)	-15	9%	1%	-2	?	-1%
C=C1c2cccc(O)c2C(O)=C2C(=O)[C@]3(O)C(O)=C(C(N)=O)C(=O)[C@@H](N(C)C)[C@@H]3[C@@H](O)[C@H]12	-2	8%	1%	-3	0.47µM*	?
Cc1ccc(/C=N/n2c(C)cc(C)c(C#N)c2=O)o1	1	-12%	-3%	-2	6%	27%
COc1ccc(-c2nc(-c3ccccc3)c(-c3cc([N+](=O)[O-])ccc3C)[nH]2)cc1O	19	21%	-22%	-6	?	5.2µM*
CCCNC(=O)c1c[nH]c2ccc(S(=O)(=O)N(C)c3ccc(OCC)cc3)cc2c1=O	14	-27%	4%	-2	2%	12µM*
Cc1ccn2c(C=O)c(-c3ccc(F)cc3)c(C=O)c2c1	47	/	-2%	28*	?	9%
COc1ccc(OC)c(-n2c(SCC(=O)Nc3cc(C)on3)nnc2-c2c[nH]c3ccccc23)c1	-14	4%	7%	-2	4.7µM*	/
CCOC(=O)c1c(NC(=O)Cn2nc(C(=O)O)c3ccccc3c2=O)sc(CC)c1C	-27	-10%	-9%	-4	28%	0%
O=C(NCC1CCCO1)c1ccc(NC(=O)c2ccc([N+](=O)[O-])cc2)cc1 (stereo not given)	4	11%	6%	-2	?	?
Cc1c(OC(C)C(=O)NCCCN2CCCC2=O)ccc2c3c(c(=O)oc12)CCCC3 (stereo not given)	-6	-2%	0%	-6	-29%	?
COc1cc(C(=O)NC(C)c2cc(C)ccc2C)ccc1OCC(=O)N1CCOCC1 (stereo not given)	/	/	5%	/	?	?
COc1ccc(N2C(=O)NC(=O)C2=O)cc1	4	14%	2%	40*	9%	1%
O=C1c2ccccc2C(=O)N1c1ccc(Cc2ccncc2)cc1	38	-2%	7%	15*	-2%	27%
CCc1ccc(NC(=O)C(C)n2nc(C)c([N+](=O)[O-])c2C)cc1 (stereo not given)	5	/	-1%	-3	?	-15%
O=C1NC(=O)/C(=C\c2ccc(OCc3cccc(C(=O)O)c3)c(Cl)c2)N1	161*	/	1%	81*	-29%	194%
Cc1ccc(NC2CCCN(C(=O)C3CCCC3)C2)cc1C (stereo not given)	-7	-11%	14%	-2	13µM*	21%
CCOc1ncccc1C(=O)OCC(=O)c1ccccc1	-4	-5%	1%	2	51%	18%
Fc1cccc(Cl)c1CSc1nnc(CNc2ccccc2)o1	20	-37%	0%	17*	60%	29%
COc1cccc(-c2nn(-c3ccc(C)cc3)cc2C(=O)N2CCN(C3CCS(=O)(=O)C3)CC2)c1 (stereo not given)	/	/	4%	/	-10%	?
O=C(Nc1ccccc1)c1nccn1Cc1ccc(F)cc1	64*	/	-4%	28*	63%	31%
SMILES	Shiga toxin inh	NS1 function inh	SARS PLpro yeast	Cycloheximide cs	Pf growth 96h	Pf growth 48h
COC(=O)c1cc2ccsc2n1Cc1nc(-c2ccc(Cl)cc2)oc1C	-9	5%	10%	-6	?	/
Cc1ccc(Nc2nc(OC(C(F)(F)F)C(F)(F)F)nc(N3CCOCC3)n2)cc1	-6	-1%	0%	-3	?	?
CC1=CC(=C2C=CC(=O)C=C2)C=C(C)N1C	-8	-4%	0%	-2	1.9µM*	7.4µM*
CC(C(=O)NC1CCCCCC1)c1ccc([N+](=O)[O-])cc1 (stereo not given)	/	-15%	-1%	-3	8.3µM*	-17%
CCCCC(CC)C(=O)N1CCN(C(=O)c2ccco2)CC1 (stereo not given)	-4	3%	0%	-1	?	13%
Nc1cc(C(=O)c2ccccc2)ccc1[N+](=O)[O-]	5	/	-5%	15	19%	18%
CN1CCCN(Cc2nc(-c3cccc(C(F)(F)F)c3)no2)CC1	5	-1%	-2%	16*	12µM*	-2%
c1cc(-c2noc(CC3CCCCC3)n2)ccn1	122*	-29%	-1%	15	365%	?
COc1ccc(CNC(=O)[C@@H](NC(=O)C2CCN(C(=O)[C@@H](N)Cc3ccccc3)CC2)C(C)C)cc1	2	-2%	3%	-1	-79%	0%
CC1CCC(NC(=O)Cn2ncc3ccccc32)CC1 (stereo not given)	+	1%	-3%	18*	17%	40%
CCOCC(=O)Nc1ccc(S(=O)(=O)Nc2nccs2)cc1	-10	0%	-3%	-1	12µM*	-5%
Cc1cc(C)n(/N=C/c2ccc(O)cc2)c(=O)c1C#N	-2	4%	0%	-3	0%	8%
COc1ccc(CCC(=O)Nc2cnc3ccccc3c2)cc1	79*	5%	7%	32*	?	?
Cc1ccc(-c2noc(CCC(=O)NCCCN3CCN(c4cccc(Cl)c4)CC3)n2)cc1	-11	-65%	1%	-4	41%	9.3µM*
Cn1c(=O)cc(SCC(=O)Nc2ccc3c(c2)OCO3)c2ccccc21	-17	0%	6%	-6	2.9µM*	31%
Cn1c(C(=O)O)c(CC(=O)Nc2ccc3c(c2)OCCO3)c2ccccc21	147*	?	7%	64*	59%	134%
Cc1ccc(Nc2nc(CSc3nnc(-c4cccnc4)n3-c3ccccc3C)cs2)cc1	41	?	10%	24*	?	-21%
COc1ccc(CCNC(=O)Cn2c(=O)n(-c3ccc(C)c(F)c3)c(=O)c3sccc32)cc1OC	6	/	1%	9	37%	-2%
CCOC(=O)C1(Cc2ccc(OC)cc2)CCN(C(=O)CN2CCOC2=O)CC1	17	-4%	-1%	14	13%	-15%
c1ccc(CN2CCN(Cc3cn4cccnc4n3)CC2)cc1	96	/	-3%	5	?	1%
N/C(=N\OC(=O)Cc1cccs1)c1ccc(Br)cc1	81*	-6%	-34%	50*	76%	67%
